This is an account of results in PubChem BioAssay.

Active and inactive are the calls of the source.

For experiment [1], the system named is PRMT1 (protein arginine N-methyltransferase 1). The experiment is described as follows: small molecules binding arginine methyltransferase PRMT1 – biochemical, small-molecule microarray, 635 nm fluorescence, primary screen (AID 1088).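 Note: binding of Prmt1 protein to compounds spotted on small-molecule microarray slides.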 The conditions noted are these: higher = more signal.
The nature of experiment [2]: growth effects on S. cerevisiae YJM789 – YJM789 clinical isolate, OD600, 24 h, basal, primary screen (AID 1089).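 Note: growth of clinical yeast isolate S. cerevisiae YJM 789 seeded 1000 cells per well; test concentration not given here.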 The settings on record: higher = more signal, called active from +8 up or from −8 down.
Experiment [3] can be described thus: S. pombe growth modifiers, basal conditions – strain 972, OD600, 24 h, no modulator, primary screen (AID 1090).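 Note: basal condition with compound alone and no growth modifier present; test concentration not given here.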 The settings on record: S. pombe 972 growth, higher = more signal, called active from +8 up or from −8 down.
The nature of experiment [4]: budding yeast growth modifiers under rapamycin – strain BY4716, OD600, 96 h, primary screen (AID 1091). Note: test concentration not given here. The settings on record: S. cerevisiae BY4716 + rapamycin, higher = more signal, called active from +8 up or from −8 down.
Experiment [5] concerns the target Torsin-1A-interacting protein 2 (Homo sapiens) (UniProt Q8NFQ8). The experiment is described as follows: small molecules binding lysate-expressed LULL1 – cell lysate, human LULL1 lysate, 635/667 nm fluorescence, primary screen (AID 1092).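 Note: probe is lysate of COS7 cells overexpressing human LULL1; score merges per-feature 667 nm fluorescence with signal-to-noise.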 The conditions noted are these: small-molecule microarray, hLULL1 lysate binding, 635 nm fluorescence; higher = more signal.
Experiment [6] can be described thus: optical density change of DRC41 E. coli – strain DRC41, OD650, 24 h, E. coli filamentation project, primary screen (AID 1093).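 Note: MC1000 strain lacking acrAB efflux and sulA so SOS filamentation is blocked; test concentration not given here.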 The settings on record: E. coli DRC41 growth, higher = more signal, called active from +8 up or from −8 down.
Experiment [7] in a line: probe aLefty2 binding to arrayed compounds – biochemical, biotinylated probe, 635/667 nm fluorescence, primary screen (AID 1094).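 Note: score merges spot fluorescence near 667 nm with spot signal-to-noise ratio.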 The conditions noted are these: small-molecule microarray, higher = more signal.
Experiment [8] relates to Noggin (protein binding on small-molecule microarray). Kind of experiment: small molecules binding Noggin protein – biochemical, 635/667 nm fluorescence, primary screen (AID 1095).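 Note: score merges 667 nm feature fluorescence with signal to noise over triplicate slides.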 The conditions noted are these: 635 nm fluorescence, higher = more signal.
For experiment [9], the target named is Neurogenic locus notch homolog protein 3 (Homo sapiens) (UniProt Q9UM47). The experiment is described as follows: small molecules binding NOTCH3 protein – biochemical, 635/667 nm fluorescence, primary screen (AID 1096). The conditions noted are these: small-molecule microarray, 635 nm fluorescence, higher = more signal.
Experiment [10] can be described thus: probe aEGFR binding to arrayed compounds – biochemical, biotinylated probe, 635/667 nm fluorescence, primary screen (AID 1097).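 Note: probe is a biotinylated anti-EGFR antibody binding compounds printed on slides; score combines fluorescence near 667 nm and signal to noise of each spot.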 The settings on record: small-molecule microarray, higher = more signal.
In experiment [11] the test system is Plasmodium falciparum Sir2 (PF13_0152, Sir2A). The experiment is described as follows: Plasmodium falciparum Sir2A binding compounds – biochemical, small-molecule microarray, 635 nm fluorescence, primary screen (AID 1098).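 Note: score merges spot fluorescence intensity with its signal-to-noise ratio.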 The conditions noted are these: fluorescence 635 nm, higher = more signal.
Experiment [12] is described as follows: probe aDKK1 binding to arrayed compounds – biochemical, biotinylated probe, 635/667 nm fluorescence, primary screen (AID 1099).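 Note: score merges 667nm spot fluorescence with signal to noise across triplicate slides; reference of the scale not given here.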 The conditions noted are these: small-molecule microarray, higher = more signal.
The nature of experiment [13]: probe aCHRDL2 binding to arrayed compounds – biochemical, biotinylated probe, 635/667 nm fluorescence, primary screen (AID 1100). The settings on record: small-molecule microarray, higher = more signal.
Experiment [14] is described as follows: change in splice reporter luminescence, either direction, cell-based, HEK293, spliceosome inhibition project, primary screen (AID 1101).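 Note: HEK293 cells carrying a splicing-competent luciferase reporter gene; test concentration not given here.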 The conditions noted are these: HEK293 splicing luciferase reporter, 24 h, higher = more signal, called active from +8 up or from −8 down. Background: A reporter such as luciferase makes a cellular process visible.
For experiment [15], the target named is Fibroblast growth factor 10 (Homo sapiens) (UniProt O15520). Kind of experiment: compounds binding fibroblast growth factor 10 – biochemical, small-molecule microarray, 635 nm fluorescence, primary screen (AID 1102). The settings on record: FGF10 binding, fluorescence 635 nm, higher = more signal.
The subject of experiment [16] is glycogen synthase kinase-3 (GSK3A per assay name; protocol says GSK3B). The experiment is described as follows: compounds binding glycogen synthase kinase-3 – biochemical, small-molecule microarray, 635 nm fluorescence, GSK3A, primary screen (AID 1103). Note: the record names both GSK3A and GSK3B. The conditions noted are these: fluorescence 635 nm, higher = more signal.
The target of experiment [17] is Epidermal growth factor receptor (Homo sapiens) (UniProt P00533). Kind of experiment: compounds binding epidermal growth factor receptor – biochemical, small-molecule microarray, 635 nm fluorescence, primary screen (AID 1104).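 Note: score merges 667 nm emission intensity with spot signal to noise over triplicate slides.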 The conditions noted are these: EGFR binding, higher = more signal.
The target in experiment [18] is Follistatin-related protein 3 (Homo sapiens) (UniProt O95633). The experiment is described as follows: compounds binding follistatin-related protein 3 – biochemical, small-molecule microarray, 635 nm fluorescence, primary screen (AID 1105).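 Note: score merges emission near 667 nm and signal to noise per printed spot across three slides.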 The settings on record: FSTL3 binding, higher = more signal.
The target of experiment [19] is Dickkopf-related protein 1 (Homo sapiens) (UniProt O94907). The experiment is described as follows: small molecules binding DKK1 protein – biochemical, small-molecule microarray, 635 nm fluorescence scan, primary screen (AID 1106).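 Note: score merges emission near 667 nm with signal to noise over three replicate slides.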 The conditions noted are these: higher = more signal.
The test system of experiment [20] is Inhibin beta A chain (activin A). Kind of experiment: small molecules binding activin A – biochemical, small-molecule microarray, 635 nm fluorescence scan, primary screen (AID 1107).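 Note: mouse activin A protein probed at 4.33 µg/mL on printed slides; score merges bound-protein fluorescence near 667 nm with spot signal-to-noise.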 The conditions noted are these: INHBA, higher = more signal.

Torsin-1A-interacting protein 2 (Homo sapiens), sequence (Q8NFQ8 whole entry, looked up): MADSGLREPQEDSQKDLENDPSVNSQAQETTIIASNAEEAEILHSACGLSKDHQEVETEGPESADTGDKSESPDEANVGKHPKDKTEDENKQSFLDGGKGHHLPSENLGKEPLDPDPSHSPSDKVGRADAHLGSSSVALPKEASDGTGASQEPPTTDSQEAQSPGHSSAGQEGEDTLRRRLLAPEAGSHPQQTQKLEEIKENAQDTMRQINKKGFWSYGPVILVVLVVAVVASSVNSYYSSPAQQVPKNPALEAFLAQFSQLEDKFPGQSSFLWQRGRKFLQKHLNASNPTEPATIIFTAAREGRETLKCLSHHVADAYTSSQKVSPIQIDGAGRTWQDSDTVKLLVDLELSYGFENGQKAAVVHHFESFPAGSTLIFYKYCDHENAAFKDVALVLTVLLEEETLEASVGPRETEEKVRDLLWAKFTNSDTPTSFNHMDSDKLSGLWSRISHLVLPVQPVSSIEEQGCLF
Epidermal growth factor receptor (Homo sapiens), sequence (P00533 whole entry, looked up): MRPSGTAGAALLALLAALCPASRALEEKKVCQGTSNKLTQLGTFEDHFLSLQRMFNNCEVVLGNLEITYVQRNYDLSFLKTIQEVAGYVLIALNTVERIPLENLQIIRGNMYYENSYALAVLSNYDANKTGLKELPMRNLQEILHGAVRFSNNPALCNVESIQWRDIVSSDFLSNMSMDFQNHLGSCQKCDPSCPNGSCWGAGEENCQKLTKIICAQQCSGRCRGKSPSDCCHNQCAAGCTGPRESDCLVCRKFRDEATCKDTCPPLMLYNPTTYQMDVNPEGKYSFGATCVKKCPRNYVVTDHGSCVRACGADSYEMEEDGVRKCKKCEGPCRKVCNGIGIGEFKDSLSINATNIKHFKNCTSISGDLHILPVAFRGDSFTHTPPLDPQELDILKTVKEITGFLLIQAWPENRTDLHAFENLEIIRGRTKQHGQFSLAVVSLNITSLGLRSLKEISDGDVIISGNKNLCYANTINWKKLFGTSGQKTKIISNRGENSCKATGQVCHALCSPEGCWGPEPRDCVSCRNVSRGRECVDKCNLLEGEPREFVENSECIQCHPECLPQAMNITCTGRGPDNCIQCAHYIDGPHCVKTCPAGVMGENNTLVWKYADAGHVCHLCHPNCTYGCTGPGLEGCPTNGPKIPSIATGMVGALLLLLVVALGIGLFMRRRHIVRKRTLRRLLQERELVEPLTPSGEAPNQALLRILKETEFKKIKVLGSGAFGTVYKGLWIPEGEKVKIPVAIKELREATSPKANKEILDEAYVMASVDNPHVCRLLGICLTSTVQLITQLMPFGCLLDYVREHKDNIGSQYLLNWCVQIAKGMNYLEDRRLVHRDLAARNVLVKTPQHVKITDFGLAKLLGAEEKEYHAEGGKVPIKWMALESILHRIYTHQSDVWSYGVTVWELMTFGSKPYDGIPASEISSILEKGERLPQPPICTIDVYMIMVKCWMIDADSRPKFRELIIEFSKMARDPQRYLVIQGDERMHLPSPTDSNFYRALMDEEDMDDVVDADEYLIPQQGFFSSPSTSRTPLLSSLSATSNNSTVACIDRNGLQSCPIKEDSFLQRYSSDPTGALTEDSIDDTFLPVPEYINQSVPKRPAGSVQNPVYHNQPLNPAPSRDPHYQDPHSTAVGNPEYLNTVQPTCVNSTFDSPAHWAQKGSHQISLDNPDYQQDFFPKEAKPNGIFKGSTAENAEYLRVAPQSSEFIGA
Neurogenic locus notch homolog protein 3 (Homo sapiens), sequence (Q9UM47 whole entry, looked up): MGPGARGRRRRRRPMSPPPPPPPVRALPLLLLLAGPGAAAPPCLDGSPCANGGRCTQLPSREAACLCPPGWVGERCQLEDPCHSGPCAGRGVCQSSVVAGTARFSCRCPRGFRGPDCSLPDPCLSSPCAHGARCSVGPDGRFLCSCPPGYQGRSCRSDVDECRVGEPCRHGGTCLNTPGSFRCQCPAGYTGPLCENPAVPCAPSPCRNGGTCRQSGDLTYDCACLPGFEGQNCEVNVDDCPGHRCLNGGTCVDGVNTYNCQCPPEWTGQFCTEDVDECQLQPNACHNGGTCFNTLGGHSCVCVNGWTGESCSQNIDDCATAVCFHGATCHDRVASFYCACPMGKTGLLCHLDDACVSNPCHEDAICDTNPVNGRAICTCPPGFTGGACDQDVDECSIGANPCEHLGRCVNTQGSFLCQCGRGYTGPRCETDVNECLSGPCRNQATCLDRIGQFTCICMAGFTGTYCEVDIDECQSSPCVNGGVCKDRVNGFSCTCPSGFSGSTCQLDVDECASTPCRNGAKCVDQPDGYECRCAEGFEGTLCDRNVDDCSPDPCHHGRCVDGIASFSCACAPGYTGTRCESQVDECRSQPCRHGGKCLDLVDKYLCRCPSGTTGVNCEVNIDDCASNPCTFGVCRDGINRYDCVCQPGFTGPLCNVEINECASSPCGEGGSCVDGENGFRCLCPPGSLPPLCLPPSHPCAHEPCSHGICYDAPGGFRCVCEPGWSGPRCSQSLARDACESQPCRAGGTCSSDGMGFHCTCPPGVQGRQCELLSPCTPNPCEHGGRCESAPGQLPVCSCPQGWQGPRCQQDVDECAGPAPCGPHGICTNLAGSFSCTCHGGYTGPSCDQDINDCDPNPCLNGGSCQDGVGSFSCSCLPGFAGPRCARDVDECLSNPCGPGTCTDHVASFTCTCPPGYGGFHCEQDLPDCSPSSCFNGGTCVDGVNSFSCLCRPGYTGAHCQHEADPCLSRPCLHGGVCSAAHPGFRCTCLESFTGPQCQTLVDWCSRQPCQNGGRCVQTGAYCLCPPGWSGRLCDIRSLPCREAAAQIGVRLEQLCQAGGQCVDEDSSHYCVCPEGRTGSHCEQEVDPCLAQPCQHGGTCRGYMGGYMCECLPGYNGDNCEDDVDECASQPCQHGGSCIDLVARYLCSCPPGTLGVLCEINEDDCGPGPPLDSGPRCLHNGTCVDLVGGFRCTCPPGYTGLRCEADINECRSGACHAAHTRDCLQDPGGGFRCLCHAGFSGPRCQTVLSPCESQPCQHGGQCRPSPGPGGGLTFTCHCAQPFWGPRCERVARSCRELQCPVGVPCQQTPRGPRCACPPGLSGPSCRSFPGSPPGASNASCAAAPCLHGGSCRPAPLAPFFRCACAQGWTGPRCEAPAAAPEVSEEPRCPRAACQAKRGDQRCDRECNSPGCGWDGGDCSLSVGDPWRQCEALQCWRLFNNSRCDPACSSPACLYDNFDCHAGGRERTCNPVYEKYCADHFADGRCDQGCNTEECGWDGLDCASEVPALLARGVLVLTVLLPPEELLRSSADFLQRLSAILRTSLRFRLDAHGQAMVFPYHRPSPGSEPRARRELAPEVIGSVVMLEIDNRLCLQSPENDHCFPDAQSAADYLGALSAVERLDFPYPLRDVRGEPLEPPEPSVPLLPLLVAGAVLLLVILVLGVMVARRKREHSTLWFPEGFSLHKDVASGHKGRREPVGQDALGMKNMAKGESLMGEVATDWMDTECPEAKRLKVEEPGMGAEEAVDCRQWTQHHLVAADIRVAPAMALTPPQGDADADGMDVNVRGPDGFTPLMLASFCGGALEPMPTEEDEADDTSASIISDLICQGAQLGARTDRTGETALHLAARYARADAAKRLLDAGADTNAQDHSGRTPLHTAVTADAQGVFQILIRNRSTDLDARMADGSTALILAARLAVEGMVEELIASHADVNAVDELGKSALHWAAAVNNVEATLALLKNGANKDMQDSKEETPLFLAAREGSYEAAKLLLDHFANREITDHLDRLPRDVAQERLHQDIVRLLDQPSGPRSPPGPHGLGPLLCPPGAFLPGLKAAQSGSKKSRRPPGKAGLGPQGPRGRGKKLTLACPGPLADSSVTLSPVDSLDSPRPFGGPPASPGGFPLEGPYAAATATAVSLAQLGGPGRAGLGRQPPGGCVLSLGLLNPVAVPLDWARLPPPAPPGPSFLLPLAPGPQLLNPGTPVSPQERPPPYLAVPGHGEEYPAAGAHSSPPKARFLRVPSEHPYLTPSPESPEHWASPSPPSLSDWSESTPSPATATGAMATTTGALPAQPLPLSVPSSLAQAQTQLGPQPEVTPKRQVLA
Follistatin-related protein 3 (Homo sapiens), sequence (O95633 whole entry, looked up): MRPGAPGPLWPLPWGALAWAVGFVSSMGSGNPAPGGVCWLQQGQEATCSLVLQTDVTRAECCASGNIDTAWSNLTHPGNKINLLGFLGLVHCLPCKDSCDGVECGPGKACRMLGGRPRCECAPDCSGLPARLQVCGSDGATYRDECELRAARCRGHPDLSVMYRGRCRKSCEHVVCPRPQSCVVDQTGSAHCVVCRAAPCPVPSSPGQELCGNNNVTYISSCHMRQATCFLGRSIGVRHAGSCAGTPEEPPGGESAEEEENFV
Dickkopf-related protein 1 (Homo sapiens), sequence (O94907 whole entry, looked up): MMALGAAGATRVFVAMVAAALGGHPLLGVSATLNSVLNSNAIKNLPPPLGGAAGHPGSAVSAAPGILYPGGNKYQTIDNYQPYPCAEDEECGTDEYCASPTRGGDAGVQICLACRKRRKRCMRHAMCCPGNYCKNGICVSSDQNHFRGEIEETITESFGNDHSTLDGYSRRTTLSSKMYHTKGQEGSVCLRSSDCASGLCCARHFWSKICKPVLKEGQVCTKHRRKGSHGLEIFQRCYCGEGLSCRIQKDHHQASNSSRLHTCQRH
Fibroblast growth factor 10 (Homo sapiens), sequence (O15520 whole entry, looked up): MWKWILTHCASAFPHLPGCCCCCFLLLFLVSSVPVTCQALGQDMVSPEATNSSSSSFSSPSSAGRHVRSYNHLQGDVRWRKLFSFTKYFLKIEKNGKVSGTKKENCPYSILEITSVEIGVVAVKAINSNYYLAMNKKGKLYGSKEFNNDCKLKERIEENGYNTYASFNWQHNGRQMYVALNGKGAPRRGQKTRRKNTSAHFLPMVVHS

In the case of `CCCNC(=O)OC[C@H]1O[C@H](CCON=C(C)CCN2CCc3nc(CC)c(CC)cc3C2)C=C[C@@H]1Oc1ccc(OC)cc1`, the composite z-score is 0.285 in [1]; 0.73 in experiment [5]; -0.0539 in [7]; 0.559 in experiment [8]; -0.286 in [9]; -0.0381 in [10]. For the same molecule, the composite z-score was 0.865 in experiment [11]; -0.231 in experiment [12]; -0.163 in experiment [13]; -0.423 in experiment [15]; -0.687 in experiment [16]; 0.159 in experiment [17]. Further, the composite z-score in experiment [18] amounted to 0.125; in experiment [19], 0.192; in [20], 0.886. Also, the z-score in [2] was -0.348 (inactive); in [3] it was -2.36 (inactive); in experiment [4] it was 0.156 (inactive); in experiment [6] it was 0.004 (inactive); in experiment [14] it was -1.02 (inactive).
With `CCOC(=O)CCN1C(=O)[C@H]2[C@H]3[C@H](O)[C@H](O)CC(=NOCC(C)C)[C@H]3CC[C@H]2C1=O`, the composite z-score in [1] was -0.309; in experiment [5], 0.22; in experiment [7] it was 0.096; in [8] it was 0.109; in experiment [9] it was -0.0186; in experiment [10], -0.15. Moreover, the composite z-score in experiment [11] was -0.108; in experiment [12], 0.16; in experiment [13], 0.782; in experiment [15] it was -0.147; in experiment [16], -0.239; in experiment [17], 0.214. For the same molecule, the composite z-score was -0.276 in experiment [18], -0.0273 in experiment [19] and 0.617 in experiment [20]. In addition, the z-score in experiment [2] is 0.199 (inactive); in [3] it was 0.307 (inactive); in experiment [4], 0.0797 (inactive); in experiment [6], 0.251 (inactive); in [14], 0.108 (inactive).
Regarding `CC(C)=CCCC(C)=CCON=C1C[C@@H](O)[C@@H](O)[C@@H]2[C@@H]3C(=O)N(C4CCCCC4)C(=O)[C@@H]3CC[C@@H]12`, the composite z-score in experiment [1] was 0.614; in experiment [5], -0.687; in [7] it was -0.15; in experiment [8], 0.615; in experiment [9], -0.407; in [10], -0.0956. Also, the composite z-score is 0.511 in [11]; -0.355 in [12]; -0.858 in [13]; 0.368 in [15]; -0.345 in [16]; 0.859 in experiment [17]. Further, the composite z-score stood at 0.502 in experiment [18], 0.996 in experiment [19] and 1.04 in [20]. Moreover, the z-score was -0.671 (inactive) in experiment [2]; -2.8 (inactive) in experiment [3]; -0.513 (inactive) in experiment [4]; -0.257 (inactive) in experiment [6]; 0.956 (inactive) in experiment [14].
On to `COC(=O)CC=C[C@H](C)[C@@H](OCc1cccc(Br)c1)[C@@H](C)[C@H](OC)C1CCCCC1`, for which the composite z-score was -0.0514 in experiment [1]; -0.412 in experiment [5]; -0.166 in experiment [7]; 0.32 in [8]; -1 in experiment [9]; -0.237 in experiment [10]. The composite z-score in experiment [11] is 0.242; in [12], -0.462; in [13] it was -0.233; in experiment [15], -0.0117; in experiment [16], -1.16; in [17], 0.153. For the same molecule, the composite z-score in experiment [18] was -0.449; in experiment [19], 0.515; in experiment [20] it was 1.34. Besides, the z-score is 0.738 (inactive) in experiment [2]; -1.28 (inactive) in experiment [3]; 0.99 (inactive) in experiment [4]; 0.276 (inactive) in [6]; -0.256 (inactive) in [14].
In the case of `O=c1n(-c2ccccc2)c(=O)n2n1CC[C@@H]1C(=NOCc3ccccc3)[C@H]3O[C@H]3[C@@H](O)[C@@H]12`, the composite z-score in experiment [1] is -0.955; in experiment [5], -0.0733; in [7], -0.274; in experiment [8], -0.131; in experiment [9] it was 0.116; in experiment [10], -0.0531. For the same molecule, the composite z-score in [11] is -0.494; in experiment [12] it was -0.31; in experiment [13], -0.393; in experiment [15], 0.334; in experiment [16], -0.864; in experiment [17], -0.0683. The composite z-score is -0.136 in experiment [18], 0.0228 in experiment [19] and 0.168 in [20]. The z-score in [2] was -0.434 (inactive); in [3] it was -0.326 (inactive); in experiment [4], -0.871 (inactive); in [6], -0.619 (inactive); in experiment [14] it was 0.491 (inactive).
